For test [1], the target named is Nuclear receptor subfamily 1 group I member 2 (Homo sapiens) (UniProt O75469). The test can be described thus: Human pregnane X receptor (PXR) small molecule agonists, qHTS assay (AID 1346982). Further: nearly all actives have a fitted effect of over 35% in size. Further: potency means the concentration at half of the fitted maximal effect. The procedure, abridged: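 PXR-Luc HepG2 cells (CYP3A4 promoter-driven luciferase) were seeded in medium with 5% charcoal-stripped FBS, left 5 hr at 37 C, then exposed to compounds in DMSO for 24 hr. Luminescence was read after ONE-Glo addition.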
On the technique in general: Quantitative high-throughput screening tests each substance at several concentrations.

Test [2] concerns the target Cytochrome P450 2D6 (Homo sapiens) (UniProt P10635). The test can be described thus: Cytochrome P450 Family 2 Subfamily D Member 6 (CYP2D6) small molecule antagonists: luciferase reporter qHTS assay (AID 1671196). Further: nearly all actives have a fitted effect of over 50% in size. Further: potency means the concentration at half of the fitted maximal effect. On activity change, negative = inhibition: series mostly up to about 120 µM. The procedure, abridged: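 CYP2D6 enzyme–substrate mix was held with compound for 10 min at room temperature, then NADPH regeneration solution was added and the reaction ran 1 h at room temperature. Luciferin product was detected by luminescence after 20 min with detection reagent.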
(A reporter such as luciferase makes a cellular process visible.)

Test [3] concerns the target Cytochrome P450 2C19 (Homo sapiens) (UniProt P33261). The experiment in a line: Cytochrome P450 Family 2 Subfamily C Member 19 (CYP2C19) small molecule antagonists: luciferase reporter qHTS assay (AID 1671197). Further: nearly all actives have a fitted effect of over 65% in size. Further: potency means the concentration at half of the fitted maximal effect. On activity change, negative = inhibition: series mostly up to about 120 µM. In short, it runs like this: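 Relative luminescence units recorded 20 min after the detection reagent stopped a 1 h, 37C CYP2C19 reaction on proluciferin substrate, which was started by NADPH regeneration following 10 min room-temperature compound preincubation; ketoconazole positive control.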

For test [4], the target named is Cytochrome P450 2C9 (Homo sapiens) (UniProt P11712). The test can be described thus: Cytochrome P450 Family 2 Subfamily C Member 9 (CYP2C9) small molecule antagonists: luciferase reporter qHTS assay (AID 1671198). Further: nearly all actives have a fitted effect of over 50% in size. Further: potency means the concentration at half of the fitted maximal effect. On activity change, negative = inhibition: series mostly up to about 120 µM. The procedure, abridged:
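CYP2C9 activity was measured with a P450-Glo proluciferin substrate. Enzyme–substrate mix was held with compound for 10 min at room temperature, then NADPH regeneration solution was added for 1 h at 37C. Luciferin product was read as luminescence.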

For test [5], the target named is Cytochrome P450 1A2 (Homo sapiens) (UniProt P05177). The experiment in a line: Cytochrome P450 Family 1 Subfamily A Member 2 (CYP1A2) small molecule antagonists: luciferase reporter qHTS assay (AID 1671199). Further: nearly all actives have a fitted effect of over 50% in size. Further: potency means the concentration at half of the fitted maximal effect. On activity change, negative = inhibition: series mostly up to about 120 µM. The procedure, abridged: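 Human CYP1A2 activity measured with a P450-Glo proluciferin substrate; compounds in DMSO preincubated 10 min at room temperature with enzyme-substrate mix, then NADPH regeneration system added for 1 h. Luciferin detection reagent, 20 min, luminescence read.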

Test [6] has as its target Voltage-gated inwardly rectifying potassium channel KCNH2 (Homo sapiens) (UniProt Q12809). The experiment in a line: Human Ether-a-go-go-Related Gene (hERG) channel small molecule antagonists: fluorescence cell-based qHTS assay (AID 1671200).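 Further: hERG-expressing U2OS cells given a thallium stimulus after FluxOR II dye loading; series mostly up to about 77 µM; nearly all actives have a fitted effect of over 50% in size.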 In short, it runs like this:
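First, 1000 cells per well are seeded and cultured overnight at 37 C. Next, FluxOR II dye is loaded for 1 h at room temperature, protected from light. After 10 more minutes, stimulus is added and fluorescence is read.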

In test [7] the target is Cytochrome P450 3A4 (Homo sapiens) (UniProt P08684). The test can be described thus: Cytochrome P450 Family 3 Subfamily A Member 4 (CYP3A4) small molecule antagonists: luciferase reporter qHTS assay (AID 1671201). Further: nearly all actives have a fitted effect of over 50% in size. Further: potency means the concentration at half of the fitted maximal effect. On activity change, negative = inhibition: series mostly up to about 120 µM. The procedure, abridged: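 Enzyme and proluciferin substrate are mixed with test chemicals for 10 min, then NADPH regeneration system drives turnover for 1 h at room temperature. A detection reagent halts the reaction; luminescence after 20 min gives relative activity.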

Inconclusive results are not listed. Values without a mark were called inactive. Activity calls are given as the source filed them. The call rests on the fitted dose curve; in most records, active means well fitted curve in the direction sought with a large enough effect in the repeat runs; inconclusive means weak or mixed curves; inactive means no such curve, though single readings can be large; an effect the other way counts as inactive or inconclusive.
On the % scale 0 is the no-effect control and ±100 the full control effect.

Sequence of Cytochrome P450 3A4 (Homo sapiens) (P08684 whole entry, looked up): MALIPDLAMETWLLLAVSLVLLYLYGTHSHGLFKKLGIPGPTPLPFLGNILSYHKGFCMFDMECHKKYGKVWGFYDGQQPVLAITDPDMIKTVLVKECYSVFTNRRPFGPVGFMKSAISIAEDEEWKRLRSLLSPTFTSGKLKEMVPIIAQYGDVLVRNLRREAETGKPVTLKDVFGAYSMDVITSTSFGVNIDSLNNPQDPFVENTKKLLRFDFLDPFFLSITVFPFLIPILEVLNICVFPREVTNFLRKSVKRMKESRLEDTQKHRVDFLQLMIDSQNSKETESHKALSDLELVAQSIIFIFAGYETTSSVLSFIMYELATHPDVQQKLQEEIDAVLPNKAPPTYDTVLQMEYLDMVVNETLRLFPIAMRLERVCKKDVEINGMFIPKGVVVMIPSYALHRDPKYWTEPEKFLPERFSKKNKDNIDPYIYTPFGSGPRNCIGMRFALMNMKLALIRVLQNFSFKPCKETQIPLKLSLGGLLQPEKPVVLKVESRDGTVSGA
Sequence of Voltage-gated inwardly rectifying potassium channel KCNH2 (Homo sapiens) (Q12809 whole entry, looked up): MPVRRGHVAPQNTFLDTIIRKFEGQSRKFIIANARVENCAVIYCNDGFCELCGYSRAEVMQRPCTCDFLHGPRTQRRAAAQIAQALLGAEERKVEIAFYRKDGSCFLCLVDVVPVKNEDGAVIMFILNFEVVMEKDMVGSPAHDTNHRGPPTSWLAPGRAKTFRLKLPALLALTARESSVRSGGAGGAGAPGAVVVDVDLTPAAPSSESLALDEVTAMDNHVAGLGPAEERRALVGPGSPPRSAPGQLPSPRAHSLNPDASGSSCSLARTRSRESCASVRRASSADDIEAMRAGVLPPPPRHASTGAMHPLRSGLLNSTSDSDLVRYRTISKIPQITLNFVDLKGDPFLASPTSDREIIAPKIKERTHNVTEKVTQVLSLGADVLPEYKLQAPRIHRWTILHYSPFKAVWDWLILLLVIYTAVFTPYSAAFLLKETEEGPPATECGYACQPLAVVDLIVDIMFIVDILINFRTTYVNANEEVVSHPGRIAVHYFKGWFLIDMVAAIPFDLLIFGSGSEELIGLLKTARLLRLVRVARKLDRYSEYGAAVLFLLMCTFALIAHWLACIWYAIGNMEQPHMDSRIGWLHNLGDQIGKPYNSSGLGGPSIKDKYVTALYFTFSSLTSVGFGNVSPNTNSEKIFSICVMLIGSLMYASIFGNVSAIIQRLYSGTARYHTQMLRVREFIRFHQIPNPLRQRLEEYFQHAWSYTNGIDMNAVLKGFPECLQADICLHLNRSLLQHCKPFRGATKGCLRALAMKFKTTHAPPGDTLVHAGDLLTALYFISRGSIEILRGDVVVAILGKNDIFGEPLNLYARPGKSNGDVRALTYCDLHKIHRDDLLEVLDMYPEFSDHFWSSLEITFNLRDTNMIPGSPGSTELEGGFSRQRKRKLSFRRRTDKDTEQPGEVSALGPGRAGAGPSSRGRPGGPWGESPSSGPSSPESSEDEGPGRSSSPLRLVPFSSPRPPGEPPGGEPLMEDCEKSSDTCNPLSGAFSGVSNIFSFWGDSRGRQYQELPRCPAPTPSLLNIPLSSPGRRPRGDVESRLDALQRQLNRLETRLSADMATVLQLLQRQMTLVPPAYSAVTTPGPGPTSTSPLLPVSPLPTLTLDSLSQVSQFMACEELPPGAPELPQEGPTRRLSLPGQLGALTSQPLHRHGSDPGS
Sequence of Cytochrome P450 2D6 (Homo sapiens) (P10635 whole entry, looked up): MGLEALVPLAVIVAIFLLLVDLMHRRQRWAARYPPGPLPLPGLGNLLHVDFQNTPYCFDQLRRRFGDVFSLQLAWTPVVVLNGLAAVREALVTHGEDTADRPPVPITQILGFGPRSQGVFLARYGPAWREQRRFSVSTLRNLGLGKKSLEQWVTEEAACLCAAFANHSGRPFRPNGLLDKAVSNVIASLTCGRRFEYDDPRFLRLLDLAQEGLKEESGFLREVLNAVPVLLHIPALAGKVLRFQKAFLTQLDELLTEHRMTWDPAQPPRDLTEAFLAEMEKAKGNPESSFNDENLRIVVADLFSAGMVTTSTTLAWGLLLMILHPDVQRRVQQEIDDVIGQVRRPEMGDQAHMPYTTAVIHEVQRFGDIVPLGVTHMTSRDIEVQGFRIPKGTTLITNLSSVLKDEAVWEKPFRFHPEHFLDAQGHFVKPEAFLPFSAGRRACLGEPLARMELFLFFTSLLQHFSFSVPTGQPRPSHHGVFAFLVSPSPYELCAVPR
Sequence of Cytochrome P450 2C19 (Homo sapiens) (P33261 whole entry, looked up): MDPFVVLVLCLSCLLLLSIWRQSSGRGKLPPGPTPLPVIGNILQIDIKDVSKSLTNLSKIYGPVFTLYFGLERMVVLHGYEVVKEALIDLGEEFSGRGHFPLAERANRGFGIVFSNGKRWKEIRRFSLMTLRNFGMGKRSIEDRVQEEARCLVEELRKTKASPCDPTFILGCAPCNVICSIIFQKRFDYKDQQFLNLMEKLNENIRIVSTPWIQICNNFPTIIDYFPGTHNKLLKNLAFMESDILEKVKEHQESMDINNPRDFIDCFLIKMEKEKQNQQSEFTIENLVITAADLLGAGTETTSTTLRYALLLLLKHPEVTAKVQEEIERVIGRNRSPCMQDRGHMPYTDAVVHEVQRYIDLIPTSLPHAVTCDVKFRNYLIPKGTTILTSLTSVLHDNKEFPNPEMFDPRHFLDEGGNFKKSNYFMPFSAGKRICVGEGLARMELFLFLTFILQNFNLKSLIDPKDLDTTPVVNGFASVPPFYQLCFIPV
Sequence of Cytochrome P450 1A2 (Homo sapiens) (P05177 whole entry, looked up): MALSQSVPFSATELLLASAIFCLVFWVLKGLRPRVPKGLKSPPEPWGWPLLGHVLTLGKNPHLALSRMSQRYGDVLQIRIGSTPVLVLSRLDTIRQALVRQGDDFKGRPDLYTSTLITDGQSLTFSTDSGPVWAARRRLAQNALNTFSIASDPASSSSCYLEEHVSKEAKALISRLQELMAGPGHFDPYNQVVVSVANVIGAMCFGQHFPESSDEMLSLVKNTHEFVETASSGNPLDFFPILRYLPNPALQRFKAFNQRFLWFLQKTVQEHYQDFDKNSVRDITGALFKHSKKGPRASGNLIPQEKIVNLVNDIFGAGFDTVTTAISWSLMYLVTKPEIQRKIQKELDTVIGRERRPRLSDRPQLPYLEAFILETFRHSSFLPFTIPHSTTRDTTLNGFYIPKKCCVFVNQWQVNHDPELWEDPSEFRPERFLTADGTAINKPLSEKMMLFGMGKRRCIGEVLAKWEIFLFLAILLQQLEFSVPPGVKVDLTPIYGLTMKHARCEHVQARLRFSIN
Sequence of Nuclear receptor subfamily 1 group I member 2 (Homo sapiens) (O75469 whole entry, looked up): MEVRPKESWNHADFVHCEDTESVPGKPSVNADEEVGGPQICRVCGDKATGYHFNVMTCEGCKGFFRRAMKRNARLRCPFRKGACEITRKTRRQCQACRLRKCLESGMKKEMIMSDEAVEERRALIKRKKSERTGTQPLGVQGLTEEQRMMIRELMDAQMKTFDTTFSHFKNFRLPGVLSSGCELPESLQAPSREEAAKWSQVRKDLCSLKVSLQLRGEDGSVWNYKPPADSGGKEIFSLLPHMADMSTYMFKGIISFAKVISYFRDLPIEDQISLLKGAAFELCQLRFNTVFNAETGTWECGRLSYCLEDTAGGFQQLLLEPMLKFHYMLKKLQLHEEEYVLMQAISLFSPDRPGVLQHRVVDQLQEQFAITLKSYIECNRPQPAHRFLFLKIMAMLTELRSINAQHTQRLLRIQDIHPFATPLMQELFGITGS
Sequence of Cytochrome P450 2C9 (Homo sapiens) (P11712 whole entry, looked up): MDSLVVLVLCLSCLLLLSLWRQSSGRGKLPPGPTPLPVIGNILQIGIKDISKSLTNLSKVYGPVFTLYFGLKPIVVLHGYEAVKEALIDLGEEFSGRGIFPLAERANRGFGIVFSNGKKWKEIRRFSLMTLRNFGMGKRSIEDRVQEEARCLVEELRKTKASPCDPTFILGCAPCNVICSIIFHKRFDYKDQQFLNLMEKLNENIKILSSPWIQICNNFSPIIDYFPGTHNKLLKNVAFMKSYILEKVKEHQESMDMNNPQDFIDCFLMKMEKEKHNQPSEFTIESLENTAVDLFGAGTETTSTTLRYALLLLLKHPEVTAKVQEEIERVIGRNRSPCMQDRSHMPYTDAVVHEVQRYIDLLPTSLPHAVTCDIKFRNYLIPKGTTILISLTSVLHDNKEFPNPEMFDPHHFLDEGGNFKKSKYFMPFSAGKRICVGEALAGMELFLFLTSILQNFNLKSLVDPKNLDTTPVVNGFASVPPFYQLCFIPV

For the molecule `O=C1c2ccccc2C(=O)c2cc(Cl)ccc21`, the activation in test [1] was 8.25% [at 8.39 µM]. For the same molecule, the activity change, negative = inhibition in test [2] is -1.33% [at 10.5 µM]; in test [3] it was -15.8% [at 10.5 µM]; in test [4], -13.1% [at 10.5 µM]; in test [6], -0.029% [at 6.97 µM]; in test [7] it was 5.17% [at 10.5 µM]. In addition, the Potency in test [5] was 0.138 µM (active).
Consider `CCCCCCCCCOC(=O)CCCCC(=O)OCCCCCCC`, for which the Potency result in test [1], in test [2], in test [3], in test [4] and in test [6] was “inactive” in each case.
`CC(S)C(C)S` (stereo unspecified): the Potency result in test [1], in test [2], in test [3], in test [4], in test [6] and in test [7] was “inactive” throughout.
As to `CCCCCCC1(C)CCC(=O)O1` (stereo unspecified), the Potency entry in test [1], in test [2], in test [3], in test [4], in test [6] and in test [7] was “inactive” in each case.
`CC(C)(CO)C(O)C(=O)NCCCO` (stereo unspecified): the Potency entry in test [1], in test [2], in test [3], in test [4], in test [6] and in test [7] was “inactive” throughout.
`Cc1ccc(C(=O)O)cc1[N+](=O)[O-]`: the Potency entry in test [1], in test [2], in test [3], in test [4] and in test [6] was “inactive” throughout.
In the case of `CCCCOC(=O)C(C)O` (stereo unspecified), the Potency result in test [1], in test [2], in test [3], in test [4], in test [5] and in test [6] was “inactive” each time. In test [7], the Potency entry is “inactive”.
As to `OCC1(CO)COCOC1`, the Potency entry in test [1], in test [2], in test [3], in test [4], in test [6] and in test [7] was “inactive” throughout.
For the molecule `O=[N+]([O-])c1c(Cl)cc(Cl)cc1Cl`, the Potency result in test [1], in test [2], in test [3], in test [4], in test [6] and in test [7] was “inactive” each time. The Potency in test [5] was 39.5 µM (active).
Regarding `C/C=C(\C)C(C)=O`, the Potency result in test [1], in test [2], in test [3], in test [4], in test [6] and in test [7] was “inactive” in each case.
As for `CC(C)CCOC(=O)c1ccccc1`, the Potency entry in test [1], in test [2], in test [3], in test [4] and in test [6] was “inactive” each time.
As to `O=C(O)CNC(=O)CNC(=O)CNC(=O)CSC(=O)c1ccccc1`, the Potency entry in test [1], in test [2], in test [3], in test [4], in test [6] and in test [7] was “inactive” throughout.
Turning to `O/N=C/C=N/O`, the Potency entry in test [1], in test [3], in test [4], in test [6] and in test [7] was “inactive” in each case. Further, the Potency in test [2] is 39.9 µM (active).
As to `CC(C)OC(=O)CCC(=O)OC(C)C`, the Potency entry in test [1], in test [2], in test [3], in test [4], in test [5] and in test [6] was “inactive” in each case. Further, in test [7], the Potency entry was “inactive”.
Take `CC(C)=CCC/C(C)=C/COC=O`: the Potency entry in test [1], in test [2], in test [3], in test [4], in test [6] and in test [7] was “inactive” throughout.
For `CSc1cnccn1`, the Potency result in test [1], in test [2], in test [3], in test [4], in test [6] and in test [7] was “inactive” throughout.
As to `OCC1CCC(CO)CC1` (stereo unspecified), the Potency entry in test [1], in test [2], in test [3], in test [4], in test [5] and in test [6] was “inactive” throughout. Moreover, in test [7], the Potency entry was “inactive”.
As for `C=C(C)C1CC=C(C)C(=O)C1` (stereo unspecified), the Potency entry in test [1], in test [2], in test [3], in test [4], in test [5] and in test [6] was “inactive” each time. Moreover, the Potency entry in test [7] was “inactive”.
In the case of `Fc1ccccc1`, the Potency result in test [1], in test [2], in test [3], in test [4], in test [5] and in test [6] was “inactive” each time. The Potency result in test [7] is “inactive”.
As for `COC(=O)CCCCC(=O)O`, the Potency entry in test [1], in test [2], in test [3], in test [4], in test [6] and in test [7] was “inactive” each time.
Regarding `Cc1ccc2c(c1)C(=O)c1ccccc1C2=O`, the Potency was 15.3 µM (active) in test [1]; 28.2 µM (active) in test [2]; 11.2 µM (active) in test [3]; 12.6 µM (active) in test [4]; 8.91 µM (active) in test [5]; 7.07 µM (active) in test [7]. Moreover, the Potency result in test [6] is “inactive”.
With `O=C(O)CSCC(=O)NC1CCSC1=O` (stereo unspecified), the Potency entry in test [1], in test [2], in test [3], in test [4] and in test [6] was “inactive” each time.
In the case of `CC(C)[C@H]1CC[C@H](C)C[C@@H]1O`, the Potency in test [1] was 55.4 µM (active). Besides, the Potency entry in test [2], in test [3], in test [4], in test [5], in test [6] and in test [7] was “inactive” in each case.
Consider `CCCCOCC(C)O` (stereo unspecified), for which the Potency entry in test [1], in test [2], in test [3], in test [4], in test [5] and in test [6] was “inactive” in each case. Further, the Potency entry in test [7] is “inactive”.
In the case of `CO[Si](CCCn1c(=O)n(CCC[Si](OC)(OC)OC)c(=O)n(CCC[Si](OC)(OC)OC)c1=O)(OC)OC`, the Potency result in test [1], in test [2], in test [3], in test [4], in test [5] and in test [6] was “inactive” throughout. In test [7], the Potency was 17.7 µM (active).
`N#Cc1ccccc1O`: the Potency result in test [1], in test [2], in test [3], in test [4] and in test [6] was “inactive” throughout.
Regarding `CCCCC1CCC(O)CC1` (stereo unspecified), the Potency result in test [1], in test [2], in test [3], in test [4] and in test [6] was “inactive” in each case.
Take `CCOC(=O)CC1(C)OCC(C)O1` (stereo unspecified): the Potency result in test [1], in test [2], in test [3], in test [4], in test [5] and in test [6] was “inactive” in each case. The Potency result in test [7] is “inactive”.
As for `Cc1cccc(Cl)c1`, the Potency entry in test [1], in test [2], in test [3], in test [4] and in test [6] was “inactive” in each case.
With `CN(C)C(C)(C)CO`, the Potency result in test [1], in test [2], in test [3], in test [4], in test [5] and in test [6] was “inactive” each time. Moreover, the Potency result in test [7] was “inactive”.

(Values after PubChem BioAssay (Tox21).)
